{"source": "PubChem BioAssay AID504850", "about": "(National Center for Advancing Translational Sciences (NCATS), 2011)", "note": "Hit rate of the full screen: of about 2,300 compounds, about 1,200 (52%) were called active. About 34% were inconclusive and are not listed. Calls come from the whole dose curve; as a rule, active = well fitted inhibition curve with a large enough effect; inconclusive = small, poorly fitted or top-dose-only effect, or effect the other way; inactive = no such curve, though single readings can be large or run the other way. So high a share suggests a set chosen from earlier hits. The list shows a part of the results. % is set by controls: 0 for no effect and ±100 for the full control effect; potency is the fitted concentration of half-maximal effect."}
{"assay": "Confirmation screen for delayed death inhibitors of the malarial parasite plastid, 48 hour incubation; note: nearly all actives have a fitted effect of over 65% in size", "details": "P. falciparum-infected erythrocytes, luciferase growth; series mostly up to 28.7 µM; activity change, negative = inhibition: at the top concentration", "how_it_was_run": "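Erythrocytes infected with luciferase-expressing P. falciparum (2% hematocrit, 0.1% parasitemia) incubated with compounds 48 hours at 37 C, 5% CO2, in RPMI/Albumax. Growth inhibition scored as reduced luminescence after detection reagent.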"}
{"smiles": "COc1ccc(NC(=O)Cc2coc3cc(C)c(C(C)C)cc23)cc1S(=O)(=O)N1CCOCC1", "Potency": "12.6 µM (active)"}
{"smiles": "Cc1ccc(S(=O)(=O)N2CCCCC2C)cc1[N+](=O)[O-]", "note": "(stereo not given)", "activity change, negative = inhibition": "-20.8% (inactive)"}
{"smiles": "O=C1c2cc(F)ccc2-n2c1nc1ccccc1c2=O", "Potency": "0.178 µM (active)"}
{"smiles": "COc1ccc(Cn2c(-c3ccccc3)nc3c(c(=O)c4ccccc4n3C)c2=O)cc1", "Potency": "11.2 µM (active)"}
{"smiles": "COC(=O)c1c(-c2ccccc2)csc1NC(=O)c1c(-c2ccccc2)noc1C", "Potency": "14.1 µM (active)"}
{"smiles": "Cn1cc([N+](=O)[O-])c(C(=O)Nc2ccn(C34CC5CC(CC(C5)C3)C4)n2)n1", "activity change, negative = inhibition": "-7.7% (inactive)"}
{"smiles": "Cc1c(C(c2ccc(Br)cc2)c2c(C)n(C)n(-c3ccccc3)c2=O)c(=O)n(-c2ccccc2)n1C", "Potency": "12.6 µM (active)"}
{"smiles": "O=C(O)c1ccc(/C=N/NC(=O)c2ccc3c(c2)OCCO3)cc1", "activity change, negative = inhibition": "-8.6% (inactive)"}
{"smiles": "C/C(=C\\C(=O)c1ccncc1)Nc1ccccc1O", "Potency": "14.1 µM (active)"}
{"smiles": "Cn1nc(CC(=O)Nc2ncc(Br)s2)c2ccccc2c1=O", "Potency": "11.2 µM (active)"}
{"smiles": "COC(=O)[C@H](Cc1ccccc1)N(C)S(=O)(=O)c1cccc(S(=O)(=O)N(C)[C@@H](Cc2ccccc2)C(=O)OC)c1", "Potency": "12.6 µM (active)"}
{"smiles": "COc1ccc(NC(=O)Cc2ccc(Cl)cc2)cc1S(=O)(=O)N1CCCCC1", "Potency": "12.6 µM (active)"}
{"smiles": "COc1cccc(/C=N/NC(=O)c2nc(-c3ccccc3)cc(-c3ccccc3)n2)c1O", "Potency": "6.31 µM (active)"}
{"smiles": "CCOc1ccccc1Nc1nnc(SC(C)C(=O)Nc2nc(-c3ccccc3)cs2)s1", "note": "(stereo not given)", "Potency": "14.1 µM (active)"}
{"smiles": "CCC(=O)Nc1cccc(C(=O)/C=C/c2cc(Br)ccc2OC)c1", "Potency": "10 µM (active)"}
{"smiles": "Cc1cc2nsnc2c(S(=O)(=O)N2CCN(C)CC2)c1C", "activity change, negative = inhibition": "-4.46% (inactive)"}
{"smiles": "COc1ccc(N(C)S(=O)(=O)c2cccc(C(=O)NCc3ccc(C)cc3)c2)cc1", "Potency": "12.6 µM (active)"}
{"smiles": "CC1CCCCN1C(=O)COC(=O)c1cccc(NS(=O)(=O)c2ccccc2)c1", "note": "(stereo not given)", "activity change, negative = inhibition": "-8.12% (inactive)"}
{"smiles": "COc1ccc(CN(C(=O)/C=C/C(=O)c2ccc(OC)cc2O)C(C(=O)NC2CCCCC2)c2ccncc2)cc1", "note": "(stereo not given)", "Potency": "7.94 µM (active)"}
{"smiles": "COc1cc(/C=C/C(=O)Nc2cccnc2)cc(OC)c1OC", "Potency": "14.1 µM (active)"}
{"smiles": "CO[C@H]1OC2O[C@@]3(C)CC[C@H]4[C@H](C)CC[C@@H]([C@H]1C)[C@@]24OO3", "note": "(stereo not given in full)", "Potency": "0.0708 µM (active)"}
{"smiles": "O=C(CCl)Nc1ccc2c(c1)OCO2", "Potency": "2.24 µM (active)"}
{"smiles": "CCOc1ccc(N(C(=O)c2snc(C(N)=O)c2N)C(C(=O)NCC2CCCO2)c2c[nH]c3ccccc23)cc1", "note": "(stereo not given)", "Potency": "3.55 µM (active)"}
{"smiles": "CCCCOc1ccc(NC2=NC3(CCCC3)N=C(N)N2)cc1", "Potency": "1.41 µM (active)"}
{"smiles": "Cc1nc([N+](=O)[O-])c(Br)n1CC(=O)c1ccc(F)cc1", "Potency": "12.6 µM (active)"}
{"smiles": "CCn1c(=O)c(CCC(=O)N2CCOCC2)c(C)c2c(C)nn(-c3ccccc3)c21", "Potency": "14.1 µM (active)"}
{"smiles": "CCOc1ccc(C2c3[nH]c4ccccc4c3CCN2Cc2cccn2-c2ncccn2)cc1", "note": "(stereo not given)", "Potency": "12.6 µM (active)"}
{"smiles": "COCCNCC(=O)NC12CC3CC(CC(C3)C1)C2", "activity change, negative = inhibition": "7.82% (inactive)"}
{"smiles": "COc1ccc(C(=O)NC(=S)N(C)C2CCCCC2)cc1", "activity change, negative = inhibition": "-90.4% (inactive)"}
{"smiles": "CC(=O)N1CCCN(C(=O)c2cc(COc3c(F)cccc3F)on2)CC1", "activity change, negative = inhibition": "-13.9% (inactive)"}
{"smiles": "Fc1ccc2cnc(-c3ccccc3)c(-c3ccc(C(F)(F)F)cc3)c2c1", "Potency": "15.8 µM (active)"}
{"smiles": "COc1cc(/C=C/C(=O)OCC(=O)Nc2c(C)n(C)n(-c3ccccc3)c2=O)cc(OC)c1OC", "activity change, negative = inhibition": "-10.5% (inactive)"}
{"smiles": "O=C(NCc1ccccc1)C(c1cccnc1)N(C(=O)c1ccccn1)c1ccccc1F", "note": "(stereo not given)", "activity change, negative = inhibition": "-19.9% (inactive)"}
{"smiles": "c1ccc2c(c1)Nc1cc3ccccc3cc1S2", "Potency": "5.01 µM (active)"}
{"smiles": "O=S(=O)(c1ccc(OCc2ccc(Br)cc2)cc1)N1CCOCC1", "Potency": "11.2 µM (active)"}
{"smiles": "Cc1ccc(Nc2cc(C)c3ccc(O)cc3n2)cc1C", "Potency": "0.224 µM (active)"}
{"smiles": "COc1ccc2[nH]c(=O)c(CN(CCCN(C)C)C(=O)Nc3ccc(F)cc3)cc2c1", "Potency": "14.1 µM (active)"}
{"smiles": "CC(C)C[C@H](NC(=O)c1[nH]cnc1C(=O)N[C@@H](C)C(=O)OC(C)(C)C)C(=O)OC(C)(C)C", "Potency": "7.08 µM (active)"}
{"smiles": "O=C(c1ccc(S(=O)(=O)Cc2ccccc2Cl)c([N+](=O)[O-])c1)N1CCOCC1", "Potency": "10 µM (active)"}
{"smiles": "CCCc1c(NC(=O)Nc2ccc(F)cc2)cnn1-c1ccccc1", "Potency": "15.8 µM (active)"}
{"smiles": "COc1cc(-c2ccc(Nc3ccccc3C(=O)O)c(OC)c2)ccc1Nc1ccccc1C(=O)O", "Potency": "12.6 µM (active)"}
{"smiles": "O=[N+]([O-])c1ccc(C[n+]2cccc3c4ccccc4ccc32)cc1", "Potency": "0.398 µM (active)"}
{"smiles": "Cc1onc(NC(=O)c2ccc([N+](=O)[O-])o2)c1Br", "Potency": "12.6 µM (active)"}
{"smiles": "Cc1[nH]c(=O)c(C(=O)/C=C/c2ccccc2F)c2c1CCCC2", "Potency": "7.08 µM (active)"}
{"smiles": "COc1ccc(C2CC(=O)C3=C(C2)Nc2ccccc2NC3c2coc3ccccc3c2=O)cc1OC", "note": "(stereo not given)", "Potency": "1.26 µM (active)"}
{"smiles": "CC(C)c1ccc(NC(=O)c2cc(S(=O)(=O)N3CCCC3)c[nH]2)cc1", "Potency": "12.6 µM (active)"}
{"smiles": "Cc1[nH]c(C)c(C(=O)/C=C/c2ccc([N+](=O)[O-])cc2)c1C", "Potency": "12.6 µM (active)"}
{"smiles": "CC(C)c1ccc(/C=C/C(=O)NC(=S)NN2CCOCC2)cc1", "activity change, negative = inhibition": "-43.1% (inactive)"}
{"smiles": "COc1ccc(CCNc2cc(C)nc3c(-c4ccc(Cl)cc4)c(C)nn23)cc1OC", "Potency": "12.6 µM (active)"}
{"smiles": "COc1cc2c(cc1NC(=O)c1ccc(C(C)(C)C)cc1)CCCC2", "Potency": "11.2 µM (active)"}
{"smiles": "COc1ccc(Nc2nnc(-c3ccc(C)cc3)c3ccccc23)cc1C(=O)N1CCCCC1", "Potency": "2.51 µM (active)"}
{"smiles": "C/C1=C\\CCC2C(/C=C(\\C)CC1)OC(=O)C2CN1CCCCC1", "note": "(stereo not given)", "Potency": "12.6 µM (active)"}
{"smiles": "COc1ccc(-c2cc(C)no2)cc1S(=O)(=O)Nc1cccc(CN2CCCC2)c1", "Potency": "14.1 µM (active)"}
{"smiles": "O=C(N1CCOCC1)N1c2ccccc2Sc2ccccc21", "activity change, negative = inhibition": "-18.4% (inactive)"}
{"smiles": "Cc1cccc(-c2c(NC(=O)c3ccco3)oc3ccc(Cl)cc3c2=O)c1", "activity change, negative = inhibition": "-26.2% (inactive)"}
{"smiles": "CCn1cc(C(=O)O)c(=O)c2cc(F)c(N/N=C/c3ccccc3)cc21", "Potency": "12.6 µM (active)"}
{"smiles": "CCOc1ccc(S(=O)(=O)N2CCCC(C(=O)NC3CC3)C2)cc1Cl", "note": "(stereo not given)", "Potency": "12.6 µM (active)"}
{"smiles": "CC1(CCc2ccc3c(c2)OCO3)NCCc2c1[nH]c1ccccc21", "note": "(stereo not given)", "Potency": "8.91 µM (active)"}
{"smiles": "Clc1ccc(-c2c[n+](Cc3ccc(Br)cc3)c3n2CCCCC3)cc1", "Potency": "0.199 µM (active)"}
{"smiles": "Cc1ccc(-c2nc(-c3cccnc3)sc2CC(=O)Nc2ccc(C)c(Cl)c2)cc1", "Potency": "4.47 µM (active)"}
